# Hit rate of the full screen: of about 13,000 compounds, about 3,200 (25%) showed an effect of 50% or more. The list shows a part of the results.
# Tested on: P. falciparum stage V gametocytes
# Design: BacTiter-Glo ATP luminescence viability of purified stage V gametocytes in 384-well plates, per cent inhibition versus DMSO
# Conditions: 48 h, 5 µM; inhibitor
row,SMILES,% Inhibition [%]
1,Cc1cccc2nc(-c3ccc(-c4cccc(CNCc5ccccc5)c4)s3)[nH]c12.O=C(O)C(F)(F)F [TCMDC-132703],-30.5
2,COc1cccc(CNC(=O)c2cccc(-c3ccc(CN4CCC(N5CCCC5)CC4)cc3)n2)c1 [TCMDC-134416],30.7
3,Cc1ccc(OCCCCONC(=O)c2ccccc2)cc1 [TCMDC-131756],2.332
4,CCOC(=O)[C@H](Cc1cccc2ccccc12)NC(=O)[C@H](CCC(=O)OC(C)(C)C)NC(=O)c1ccc(N(C)Cc2cnc3nc(N)nc(N)c3n2)cc1 [TCMDC-137288],41.06
5,CC(C)Cn1cc(C2CCN(CCN3CCC(CNC(=O)c4ccc(-c5ccc(C(F)(F)F)cc5)cc4)CC3)CC2)c2ccccc21 [TCMDC-138852],92.78
6,CCN1CCN(Cc2ccc(NC(=O)c3cc4ccc5cccnc5c4[nH]3)cc2)CC1 [TCMDC-125281],19.87
7,CC(C)c1ccc(NC(=O)c2ccc(CN3CCCN(CC4CCCCC4)CC3)cc2)cc1 [TCMDC-136417],-19.72
8,Cc1[nH]c(C)c(-c2ccc(OCc3cccc(C(F)(F)F)c3)nc2)c(=O)c1Br [TCMDC-135656],74.31
9,NC1=NC2(CCCCC2)N(OCCCCCCCCNc2nc(N)nc(N)n2)C(N)=N1 [TCMDC-140517],6.685
10,CC(C)Sc1ccc(Cl)cc1CON1C(N)=NC(N)=NC1(C)C [TCMDC-131322],57.4
11,COc1cc(Cc2cnc(N)nc2N)ccc1OCc1ccc(-c2csnn2)cc1 [TCMDC-138683],-3.694
12,C=CCc1cc(Br)ccc1OCCCON1C(N)=NC(N)=NC1(C)C [TCMDC-131341],13.45
13,Fc1ccc2[nH]c(-c3ccc(-c4ccc(CN5CCC(CCN6CCCCC6)CC5)cc4)cc3)nc2c1 [TCMDC-133924],105.4
14,CC(C)c1sc(N2CCCCC2)nc1C(=O)Nc1ccc(F)cc1C(F)(F)F [TCMDC-134299],-21.66
15,COc1ccc(N2CCN(CCc3ccc(NC(=O)c4ccc([N+](=O)[O-])cc4)cc3)CC2)c(OC)c1 [TCMDC-138185],-26.83
16,O=C1OC(c2ccccc2)(c2ccccc2)CN1CC1CCN(Cc2ccc(O)c(Cl)c2)CC1 [TCMDC-136312],3.668
17,Cc1cnc(NCCc2ccc(F)cc2)nc1N[C@@H](CC(C)C)C(=O)Nc1ccccc1 [TCMDC-134851],-15.21
18,CCCCCOc1ccc(NC2=CC(=O)C(=O)c3ccccc32)cc1 [TCMDC-125724],-1.294

row,SMILES,% Inhibition [%]
1,COc1cc(-c2ccccc2)ccc1C(=O)Nc1ccc2c(c1)N(C)CCC2 [TCMDC-141219],-85.17
2,Cc1cc(-c2cc(-c3ccc(OCCN(C)C)cc3)[nH]c2-c2ccc3c(c2)CCC3=NO)ccn1 [TCMDC-141302],25.92
3,Cc1cccc2nc(-c3ccc(-c4ccc(NC(=O)CN5CCN(C)CC5)cc4)s3)[nH]c12 [TCMDC-136987],-6.57
4,CC(C)(C)SCC(O)Cn1c2ccc(Br)cc2c2cc(Br)ccc21 (centres unmarked) [TCMDC-124058],-64.42
5,CS(=O)(=O)c1ccc(-c2cncc(Cl)n2)cc1 [TCMDC-135191],20.05
6,Cc1cc2ccccc2n1CC(=O)N1CC(C(=O)N2CCCCC2)Oc2ccccc21 (centres unmarked) [TCMDC-125253],84.5
7,Cc1cc(-c2ccc3c(c2)CCN(CCC2CCC(NC(=O)/C=C/c4cccc(F)c4)CC2)CC3)on1 (centres unmarked) [TCMDC-139973],-71.57
8,S=C(NCC1CCCCC1)NC1CCC(CN2CCC(c3c[nH]c4ccccc34)CC2)CC1 (stereo not drawn) [TCMDC-140181],104.2
9,O=C(/C=C/c1ccc(F)cc1)NC1CCC(CCN2CCCN(c3ccc(C(F)(F)F)cn3)CC2)CC1 (centres unmarked) [TCMDC-139724],-25.55
10,Cc1cccc2nc(-c3ccc(-c4cccc(CN5CCCC5CN)c4)s3)[nH]c12.O=C(O)C(F)(F)F (stereo not drawn) [TCMDC-132997],41.54
11,O=C(c1csc(-c2cccnc2)n1)N1CCc2cc3nccc(N4CCN5CCC[C@H]5C4)c3cc21 [TCMDC-140044],44.75
12,N#Cc1ccc(N[C@@H](CC2CCCCC2)C(=O)NCc2cc(Cl)cc(Cl)c2)c2ccccc12 [TCMDC-136626],13.09
13,COc1ccc2ncc(F)c([C@H](O)CN3CCC(NCc4ccc5c(c4)NC(=O)CS5)CC3)c2c1 [TCMDC-135827],14.82
14,NS(=O)(=O)c1cccc(-c2ccc3ncc(N4CCOCC4)nc3c2)c1 [TCMDC-134052],73.87
15,O=C(Nc1ccc(Cn2ncc(N3CCCNCC3)c(Cl)c2=O)cc1)Nc1ccc(C(F)(F)F)cc1 [TCMDC-133328],-22.6
16,O=C(OCC1CCN(Cc2ccccc2)C1)c1ccc(Cl)cc1 (stereo not drawn) [TCMDC-138995],-9.252
17,O=C(Nc1cccc(C(F)(F)F)c1)c1cccc(S(=O)(=O)NC2CCCN(CC3CCCCC3)C2)c1 (centres unmarked) [TCMDC-132769],-38.48

# — article PMC4552634, “A New Set of Chemical Starting Points with Plasmodium falciparum Transmission-Blocking Potential for Antimalarial Drug Discovery” (PLoS ONE, 2015)
